target: Solute carrier family 2, facilitated glucose transporter member 1 (Homo sapiens) (UniProt P11166); assay: ST_JUDE_LEISH: Cytotoxicity at 2uM final concentration against transgenic Leishmania Mexicana promastigotes LmGLUT1 that are glucose transport deficient and complemented with the human glucose transporter GLUT1. Activity is measured by DNA content using SYBR green in vitro; format: functional
Sequence (P11166 whole entry): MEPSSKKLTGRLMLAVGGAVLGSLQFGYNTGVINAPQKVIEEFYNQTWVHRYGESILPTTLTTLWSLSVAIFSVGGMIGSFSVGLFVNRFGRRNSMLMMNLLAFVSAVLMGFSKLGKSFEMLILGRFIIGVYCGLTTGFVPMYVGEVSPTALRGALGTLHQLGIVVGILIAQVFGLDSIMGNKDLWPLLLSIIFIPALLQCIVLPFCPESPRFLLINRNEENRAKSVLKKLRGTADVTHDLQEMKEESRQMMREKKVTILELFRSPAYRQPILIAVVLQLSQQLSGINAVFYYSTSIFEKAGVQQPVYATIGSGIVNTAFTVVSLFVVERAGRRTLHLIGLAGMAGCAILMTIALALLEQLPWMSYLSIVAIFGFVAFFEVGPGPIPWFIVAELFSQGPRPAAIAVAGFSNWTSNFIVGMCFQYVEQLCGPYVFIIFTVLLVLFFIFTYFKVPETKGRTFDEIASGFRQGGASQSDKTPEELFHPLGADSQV

**Q.** With CNC(=O)c1cnc(Nc2ccc(N3CCN(C)CC3)cc2)nc1Nc1ccccc1OC as the molecule, how does the inhibition read?
**A.** The inhibition was 4.96%.

**Q.** How did the inhibition turn out when Oc1ccc(Cl)cc1-c1cc(C(F)(F)F)nc(-c2ccccc2)n1 was run?
**A.** Its inhibition is 7.04%.

**Q.** Which inhibition does the source give for O=[N+]([O-])c1ccc(C2=NN(S(=O)(=O)c3c(Cl)cc(Cl)cc3Cl)CCCC2)cc1 here?
**A.** The inhibition was 0.34%.

**Q.** With Cc1cc(CNC(=O)c2ccc(-c3ccc(-c4nc5cc(C(F)(F)F)ccc5[nH]4)s3)cc2)on1 as the molecule, how does the inhibition read?
**A.** Its inhibition is 4.04%.

**Q.** How did the inhibition turn out when Cc1ccc(-c2cnc3[nH]cc(-c4ccc(C(=O)O)c(C)c4)c3c2)cc1C was run?
**A.** Its inhibition is 1.15%.

**Q.** N#Cc1cccc(NC(=O)NC2CCN(CCCCCNC(=O)C3CC3c3ccc(Cl)c(Cl)c3)CC2)c1 (stereo not given) was tested. Which inhibition did it give?
**A.** Its inhibition is 0.56%.

**Q.** How did the inhibition turn out when O=C(Nc1cccc(CN2CCN(Cc3ccc(O)cc3)CC2)c1)c1ccc(Cl)c(Cl)c1 was run?
**A.** Its inhibition is 3.5%.

**Q.** With O=C(NCCc1ccccc1)N(Cc1cccc(-c2ccc(CNC3CCCC3)cc2)c1)C1CCN(Cc2ccccc2)CC1 as the molecule, how does the inhibition read?
**A.** The inhibition was 13.9%.

**Q.** CCCNC(=O)Nc1cc2cc(-c3ccc(CN4CCCC4)cc3)ccc2n2c(C)nnc12 was tested. Which inhibition did it give?
**A.** The inhibition was 4.57%.

**Q.** How did the inhibition turn out when Cc1cccc2nc(-c3ccc(-c4ccc(CN5CCN(C6CCN(C)CC6)CC5)cc4)s3)[nH]c12 was run?
**A.** Its inhibition is 0.65%.

**Q.** Which inhibition does the source give for CC(C)CCNCc1ccc(OCc2cccc(C(=O)Nc3ccccc3)c2)c(I)c1 here?
**A.** Its inhibition is 3.34%.

**Q.** How did the inhibition turn out when Fc1ccc2[nH]c(-c3ccc(-c4ccc(CNCc5ccccc5)cc4)cc3)nc2c1 was run?
**A.** The inhibition was 12.6%.

**Q.** With Nc1nonc1-c1nc2c(-c3cccc(Cl)c3)nccc2n1CCCNC(=O)Cc1ccc(Cl)cc1 as the molecule, how does the inhibition read?
**A.** The inhibition was 0.7%.

**Q.** For Cc1cc(O)c2c(c1)OC(C)(C)C=C2C1=CCN(Cc2ccccc2)CC1, which inhibition is on record?
**A.** The inhibition was 5.82%.

**Q.** Nc1c(Cl)cc(C(O)CNCCCCCOCCc2ccc3occc3c2)cc1Cl (stereo not given) was tested. Which inhibition did it give?
**A.** Its inhibition is 3.53%.

Reference: ChEMBL document CHEMBL3433997, “St. Jude Leishmania screening dataset” (2016)
